# According to PubChem BioAssay AID2156 (Johns Hopkins Ion Channel Center, 2009):
# In all, about 310,000 compounds went through this assay and about 3,400 (1.1%) were called active.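 How the source made its calls: active means fluorescence ratio B-score at most minus 3 library SDs, with starting brightness B-score within 2 library SDs (cut at about -5.5 in these data); inactive means the rest, inconclusive results apart.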 The full list was thinned out, with actives kept by preference.
# Molecular target: Potassium voltage-gated channel subfamily KQT member 2 (Rattus norvegicus) (UniProt O88943)
# Sequence (O88943 whole entry, looked up): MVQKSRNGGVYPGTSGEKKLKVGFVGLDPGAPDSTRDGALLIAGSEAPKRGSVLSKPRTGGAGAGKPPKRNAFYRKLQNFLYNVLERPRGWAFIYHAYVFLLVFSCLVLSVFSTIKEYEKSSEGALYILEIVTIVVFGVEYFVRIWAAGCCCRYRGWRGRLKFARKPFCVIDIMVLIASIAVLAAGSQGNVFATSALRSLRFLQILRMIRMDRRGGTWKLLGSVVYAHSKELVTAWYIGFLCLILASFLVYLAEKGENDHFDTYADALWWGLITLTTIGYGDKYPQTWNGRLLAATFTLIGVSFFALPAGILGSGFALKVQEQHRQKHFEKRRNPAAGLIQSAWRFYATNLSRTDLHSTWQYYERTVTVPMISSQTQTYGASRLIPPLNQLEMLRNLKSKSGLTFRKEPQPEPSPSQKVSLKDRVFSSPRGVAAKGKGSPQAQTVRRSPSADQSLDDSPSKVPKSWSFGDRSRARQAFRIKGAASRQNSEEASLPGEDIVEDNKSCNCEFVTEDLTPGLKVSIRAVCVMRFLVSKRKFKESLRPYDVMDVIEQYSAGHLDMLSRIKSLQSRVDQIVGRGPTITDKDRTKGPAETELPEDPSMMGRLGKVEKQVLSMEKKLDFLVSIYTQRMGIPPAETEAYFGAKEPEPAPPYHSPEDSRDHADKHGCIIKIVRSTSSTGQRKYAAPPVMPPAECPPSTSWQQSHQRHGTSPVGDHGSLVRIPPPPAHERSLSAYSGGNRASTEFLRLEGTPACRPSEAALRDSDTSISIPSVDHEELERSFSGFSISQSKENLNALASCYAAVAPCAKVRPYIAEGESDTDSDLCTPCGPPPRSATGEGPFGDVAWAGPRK
# Test: KCNQ2 channel blockers in CHO-K1 cells – cell-based, FluxOR thallium flux, B-score, primary screen (AID 2156)
# Settings: 20 min, at 10 µM; hits give low values
row,SMILES,B-score
1,CCOC(=O)CSC1=C(C#N)C(c2ccco2)C(C(=O)OCc2ccccc2)=C(C)N1 (configuration not stated),-2.55 (inactive)
2,O=C(c1ccccc1)c1ccc(C(=O)N2CCN(c3ccccc3)CC2)cc1,-0.65 (inactive)
3,COc1ccc(NS(=O)(=O)c2ccc(C)c(C(=O)NCC(c3cccs3)N3CCOCC3)c2)cc1 (configuration not stated),-0.42 (inactive)
4,CCOc1ccc(NC(=O)c2ccc(NC(=O)CN3C(=O)C(=O)N(CC(C)C)C3=O)cc2)cc1,inactive
5,CCOc1ccc(C(C)=O)cc1COC(=O)CNC(=O)c1cccs1,inactive
6,Cc1ccc(SCC(=O)Nc2ccc3c(c2)OCCO3)cc1,inactive
7,O=C(c1cccc([N+](=O)[O-])c1)N1CCN(Cc2ccccc2)CC1,inactive
8,C=CS(=O)c1sc(Cl)c(N2CCOCC2)c1[N+](=O)[O-] (configuration not stated),-15.5 (active)
9,Cc1ccc(-c2csc(NC(=O)C3=COCCO3)n2)cc1C,-0.1 (inactive)
10,O=C(COC(=O)Cn1[nH]c(=O)c2ccccc2c1=O)Nc1c(Cl)cccc1C(F)(F)F,inactive
11,COc1ccc(S(=O)(=O)N2CCOC23CCN(S(=O)(=O)c2ccc([N+](=O)[O-])cc2)CC3)cc1,-0.03 (inactive)
12,Cc1ccc(S(=O)(=O)N2CCC(C(=O)NCCC3=CCCCC3)CC2)cc1C,inactive
13,CC(=O)n1cc([C@@H]2C=C(C(=O)N3CCN(Cc4ccc5c(c4)OCO5)CC3)O[C@H](OCc3ccc(CO)cc3)C2)c2ccccc21,-6.49 (active)
14,Cc1ccc2cc(CCNC(=O)c3c(-c4ccccc4Cl)noc3C)c(=O)[nH]c2c1,-1.13 (inactive)
15,COc1cccc(-c2nc(S(=O)(=O)c3ccccc3)c(N3CCOCC3)o2)c1,inactive
16,CCOC(=O)c1cnc2nc(SCc3ccccc3Cl)[nH]n2c1=O,-0.81 (inactive)
17,CCOc1cc(/C=N/NC(=O)c2cccc(S(=O)(=O)N3CCOCC3)c2)ccc1OCC(=O)N(C)C,-0.36 (inactive)
18,CSc1ccccc1NC(=O)C(C)N1C(=O)c2ccccc2S1(=O)=O (configuration not stated),inactive
19,CC(Oc1cccc(Cl)c1)C(=O)Nc1ccc(S(=O)(=O)Nc2ncccn2)cc1 (configuration not stated),inactive
20,O=C(Nc1cccc(Cl)c1N1CCOCC1)c1cccnc1,inactive
21,CCOc1cc(N2CCOCC2)c(OCC)cc1NC(=O)c1ccc(C)s1,-6.48 (active)

row,SMILES,B-score
1,O=C(NCCS(=O)(=O)N1CCN(c2ccc(F)cc2)CC1)c1ccc2c(c1)OCO2,inactive
2,O=C(Nc1cccc(F)c1)[C@@H]1CCCN1,-0.48 (inactive)
3,COc1ccc(OC)c(C(=O)c2ccc(Cl)cc2)c1,inactive
4,CCCCCCCNC(=O)C1(CC2CC(c3cccc(Br)c3)=NO2)CCN(C(=O)c2cc(OCC)c(OCC)c(OCC)c2)CC1 (configuration not stated),-2.53 (inactive)
5,Nc1c(C(=O)Nc2ccc3c(c2)OCCO3)nnn1Cc1ccccc1,-0.47 (inactive)
6,COc1cc(Cl)ccc1OCc1cc(C(=O)N2CC[C@@H]3CCCC[C@H]3C2)no1,-3.02 (inactive)
7,CCCCCCOc1ccc(OC(=O)c2cccnc2)cc1,inactive
8,O=C(Cc1ccccc1)n1nc(-c2ccccc2)nc1NCc1ccco1,-5.57 (active)
9,Cc1ccc(S(=O)(=O)N2CCN(C(=O)c3ccccc3-c3nc4ccccc4s3)CC2)c(C)c1,-0.72 (inactive)
10,CC(C)(C)n1nnnc1C(c1ccc(Cl)cc1)N1CCSCC1 (configuration not stated),inactive
11,Cc1ccc(S(=O)(=O)N(C)C)cc1NC(=O)COC(=O)/C=C/c1cccs1,inactive
12,CC(C(=O)NCC1CCCCC1)N(C)Cc1cccc(Cl)c1 (configuration not stated),-6.94 (active)
13,C=CCCN(Cc1ccccc1)S(=O)(=O)c1ccccc1Br,inactive
14,O=C(CN1CCN(c2ccc(O)cc2)CC1)Nc1cc(S(=O)(=O)N2CCOCC2)ccc1Cl,-0.82 (inactive)
15,COC(=O)C1=C(C)N(C(C)c2ccccc2)C(=O)/C1=C\c1ccco1 (configuration not stated),-8.53 (active)
16,Cc1nc(-c2ccc(F)cc2)c(CC(=O)Nc2cccc(S(=O)(=O)N3CCOCC3)c2)s1,-0.75 (inactive)
17,CC1(c2nnc(Cc3ccccc3)o2)CC(c2ccccc2F)=NO1 (configuration not stated),inactive
18,CNS(=O)(=O)c1cccc(C(=O)NC2CCCc3ccccc32)c1 (configuration not stated),-2.62 (inactive)
19,O=[N+]([O-])c1cccc(Nc2c3ccccc3nc3ccccc23)c1,-5.7 (active)
20,CCOc1ccc(NC(=O)CN(C)C(=O)c2c(C)noc2C)cc1OCC,-0.82 (inactive)
21,CN(C)CCn1c2c(c(SCC(=O)Nc3ccccc3C(F)(F)F)nc1=O)CCCC2,-0.04 (inactive)

row,SMILES,B-score
1,C[C@H](NC(=O)c1ccccc1Cl)C(=O)OCCOc1cccc(Cl)c1,-6.72 (active)
2,Cc1ccc(C(=O)c2c(NC(=O)c3ccncc3)sc3c2CCCC3)cc1,-3.32 (inactive)
3,Cc1ccc(S(=O)(=O)NCCC(=O)OCC(=O)N(C)c2ccccc2)cc1,inactive
4,CCc1ccc(-c2cc(C(=O)NCc3ccco3)c3ccccc3n2)s1,-7.07 (active)
5,COc1ccc(Cl)cc1NC(=O)c1cccc(N2C(=O)C3CC=CCC3C2=O)c1 (configuration not stated),-0.4 (inactive)
6,CCCOC1CCCN(C(=O)c2cc(COc3cncc(Cl)c3)on2)C1 (configuration not stated),-8.22 (active)
7,O=C(COc1cccc(Cl)c1)NCc1ccccc1,inactive
8,CCOC(=O)CN(C)Cc1c[nH]c2ccccc12,inactive
9,CCc1ccc(-c2nn(-c3ccccc3)cc2CSC(=N)N)cc1,-12.4 (active)
10,CC1=CC(C)(C)Nc2ccc(OC(=O)CN3C(=O)C4CCCCC4C3=O)cc21 (configuration not stated),-1.65 (inactive)
11,Cc1cccc(N(Cc2ccccc2)C(=O)c2cc(S(=O)(=O)N3CCOCC3)ccc2F)c1,inactive
12,C#CCNC(=O)[C@H](Cc1ccc(C(=O)c2ccccc2)cc1)NC(=O)OC(C)(C)C,inactive
13,O=C(C1=C[C@H](c2ccc(C(F)(F)F)cc2)C[C@H](OCc2ccc(CO)cc2)O1)N1CCN(Cc2ccccc2)CC1,-2.67 (inactive)
14,CCOC(=O)C1CCN(C(=O)COC(=O)C2CCN(S(=O)(=O)c3ccc4c(c3)OCCO4)CC2)CC1,inactive
15,Cc1ccccc1NC(=O)C(C)OC(=O)CCC(=O)N(CC(C)C)c1c(N)n(CC(C)C)c(=O)[nH]c1=O (configuration not stated),inactive
16,Cc1onc(-c2ccccc2Cl)c1C(=O)OCC(=O)c1ccccc1,-1.85 (inactive)
17,CC(C)N(C(=O)c1ccc(-c2ccccc2F)cc1)C(C)C,-1.82 (inactive)
18,C=CC(COCc1ccccc1)N(Cc1ccccc1)S(=O)(=O)c1ccccc1Br (configuration not stated),-5.61 (active)
19,CCN1CCN(c2c(Cl)cccc2NC(=O)c2ccc(Br)o2)CC1,-6.14 (active)
20,Cc1c(NC(=O)C(C)OC(=O)c2c3c(nc4ccccc24)CCC(C)C3)c(=O)n(-c2ccccc2)n1C (configuration not stated),inactive
